These results are taken from PubChem BioAssay (Tox21).

Several values for one entry are separate records, joined by “and”; a condition that tells them apart may be missing. Equal entries are not always repeated. Inconclusive results are not listed. The source holds several records for some structures; these can differ, active in one and inactive in another. Activity calls are given as the source filed them. Unless noted, the call rests on the fitted dose curve; in most records, active means well fitted curve in the direction sought with a large enough effect in the repeat runs; inconclusive means weak or mixed curves; inactive means no such curve, though single readings can be large; an effect the other way counts as inactive or inconclusive.

A short description of assay [1]: qHTS assay for small molecule agonists of the p53 signaling pathway (AID 651631; calls by dose curve; further: nearly all actives have a fitted effect of over 15% in size; further: potency means the concentration at half of the fitted maximal effect). The essentials:
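p53RE-bla HCT-116 cells; compounds 16 h, 37 °C; LiveBLAzer B/G FRET substrate 2 h RT; fluorescence intensity read-out, qHTS format.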

Assay [2] is described as follows: qHTS assay for small molecules that induce genotoxicity in human embryonic kidney cells expressing luciferase-tagged ATAD5 (AID 651632). Further: nearly all actives have a fitted effect of over 15% in size. Further: potency means the concentration at half of the fitted maximal effect. An outline of the steps:
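HEK293T cells carrying a luciferase reporter tagged to ATAD5 were exposed to compound or DMSO vehicle for 16 hr at 37C, 5% CO2. Amplite was added, and after 30 min at room temperature luciferase activity was read as a marker of ATAD5 induction.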

The nature of assay [3]: qHTS assay for small molecule agonists of the p53 signaling pathway - cell viability (AID 651633; calls by dose curve; further: nearly all actives have a fitted effect of over 30% in size; further: potency means the concentration at half of the fitted maximal effect). The essentials: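 Viability counter-read: CellTiter-Glo luminescence (30 min, room temperature) in the same p53RE-bla plates. These plates had been exposed to compounds for 16 h at 37 C.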
Assay [4] is described as follows: qHTS assay for small molecules that induce genotoxicity in human embryonic kidney cells expressing luciferase-tagged ATAD5 - cell viability (AID 651634; calls by dose curve; further: nearly all actives have a fitted effect of over 25% in size; further: potency means the concentration at half of the fitted maximal effect). An outline of the steps:
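HEK293T cells expressing luciferase-tagged ATAD5 were exposed to compound or DMSO for 15.5 hr at 37C, 5% CO2. Viability was then read as live-cell protease activity by CellTiter-Fluor fluorescence after 30 min at 37C.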
Background: In qHTS, concentration-response curves come from the screen itself.

Assay [5] in a line: qHTS assay for small molecule disruptors of the mitochondrial membrane potential (AID 720635). Further: potency means the concentration at half of the fitted maximal effect. The essentials: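 Mitochondrial membrane potential tracked with Mito-MPS dye, red aggregates (ex 540/em 590 nm) against green monomers (ex 490/em 535 nm). Compound treatment 1 hr at 37C, dye 30 min in HepG2.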
Assay [6] is described as follows: qHTS assay to test for compound auto fluorescence at 590 nm (red) in HepG2 cells (AID 720674). The essentials:
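1 hr compound incubation on HepG2 cells, 37 C, 5% CO2; plate read ex 540 nm / em 590 nm; intensities reported as Rose Bengal sodium equivalents.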

Assay [7] is described as follows: qHTS assay to test for compound auto fluorescence at 535 nm (green) in HepG2 cells (AID 720675).
Assay [8] can be described thus: qHTS assay to test for compound auto fluorescence at 460 nm (blue) in HEK293 cells (AID 720678). Further: potency means the concentration at half of the fitted maximal effect. The essentials:
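HEK293, 2,000 cells/well, 10% dialyzed FBS; attach 4-5 hr 37C; pin compound or DMSO; o/n 37C/5% CO2; fluorescence 405/460 nm; triamterene-equivalent units.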

Assay [9] in a line: qHTS assay to test for compound auto fluorescence at 590 nm (red) in HEK293 cells (AID 720679). An outline of the steps: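 Intensity at 540nm excitation and 590nm emission is reported as Rose Bengal sodium-equivalent autofluorescence. Measurements followed overnight exposure (37C, 5% CO2) of HEK293 cells, 2,000 per well, to 23 nL compound.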
Assay [10] in a line: qHTS assay for small molecule disruptors of the mitochondrial membrane potential - cell viability (AID 720634; calls by dose curve; further: nearly all actives have a fitted effect of over 20% in size; further: potency means the concentration at half of the fitted maximal effect). An outline of the steps:
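HepG2 cells seeded overnight at 37 C, then exposed to compound or DMSO for 1 hr at 37 C, 5% CO2. m-MPI dye added, then CellTiter-Glo for 30 min at room temperature; viability read as ATP luminescence.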
Tags describe the fitted curve by direction and shape or compound fluorescence and quenching.

Turning to `Oc1c(Cl)cc(Cl)c(Cl)c1Cc1c(O)c(Cl)cc(Cl)c1Cl`, the Potency was 13.3 µM (active) and 9.66 µM (active) and 54.5 µM (active) in assay [1]; 1.88 µM (active) and 68.4 µM (active) and 12.2 µM (active) in [3]; 6.68 µM (active) and 2.72 µM (active) and 1.93 µM (active) in assay [4]; 841 nM (active) and 484 nM (active) and 344 nM (active) in [5]. The Potency entry in assay [2], in [7] and in assay [8] was “inactive” throughout. The call in assay [6] and in assay [9] was inactive.
On to `[Cl][In]([Cl])[Cl]`, for which the Potency entry in assay [1] was “inactive and 61.1 µM (active)”. Further, the Potency result in assay [2], in assay [3], in [4], in [5], in assay [7] and in [8] was “inactive” each time. Also, the call in assay [6] and in [9] was inactive.
Consider `Cc1occc(=O)c1OC(=O)C(C)C`, for which the Potency result in assay [1], in assay [2], in assay [3], in assay [4], in assay [5] and in assay [7] was “inactive” in each case. For the same compound, the call in [6] and in assay [9] was inactive.
`O=C(O)CCc1ccccc1`: the Potency entry in assay [1], in assay [2], in assay [4], in assay [10], in assay [5] and in assay [7] was “inactive” in each case. The call in assay [6] and in [9] was inactive.
For `Cc1cccc(O)c1C`, the Potency entry in assay [1], in assay [2], in assay [4], in assay [10], in assay [5] and in assay [7] was “inactive” each time. Moreover, the Potency result in [8] is “inactive”. For the same compound, the outcome in assay [6] and in [9] was inactive.
`Cc1ccnc2c1NC(=O)c1cccnc1N2C1CC1`: the Potency entry in assay [1], in assay [2], in [3], in assay [4] and in [7] was “inactive” throughout. Moreover, the compound was called inactive in assay [6] and in assay [9].
For `CC(=O)C1=C(C)[C@@H]2C[C@@]3(C1)[C@H](C)CC[C@H]3C2(C)C`, the Potency entry in assay [1], in [2], in assay [3], in assay [4], in [7] and in assay [8] was “inactive” each time. Also, the compound was classed as inactive in [6] and in assay [9].
In the case of `NCCO`, the Potency result in assay [1], in [2], in assay [4], in [7] and in assay [8] was “inactive” each time. The call in assay [6] and in assay [9] was inactive.
Regarding `CCn1c2ccccc2c2cc(N)ccc21`, the Potency result in assay [2], in [3], in [4], in assay [10], in assay [7] and in assay [8] was “inactive” each time. In addition, in assay [5], the Potency was 27 µM (active) and 24.3 µM (active) and 7.7 µM (active). Besides, the compound was called inactive in assay [6] and in assay [9].
As to `NC(=Nc1ccccc1)Nc1ccccc1`, the Potency in assay [2] is 15 µM (active); in [5] it was 3.35 µM (active) and 15.4 µM (active). The Potency result in [3], in assay [4], in [10], in assay [7] and in assay [8] was “inactive” throughout. Further, the compound was called inactive in [6] and in assay [9].
Regarding `O=Cc1ccc(Cl)cc1`, the Potency entry in assay [1], in assay [2], in [4], in assay [7] and in assay [8] was “inactive” throughout. In addition, the compound was called inactive in assay [6] and in assay [9].
Turning to `C=CC(=O)OCCCCCCOC(=O)C=C`, the Potency in assay [1] is 11 µM (active); in [4] it was 31 µM (active). Also, the Potency entry in [3], in [5], in assay [7] and in [8] was “inactive” each time. Besides, the compound was classed as inactive in assay [6] and in assay [9].
Consider `Nc1ccc2cc3ccccc3cc2c1`, for which the Potency in [2] was 27.8 µM (active); in assay [5] it was 1.39 µM (active) and 1.37 µM (active); in [8], 44.7 µM [fluorescent] (active). Also, the Potency result in assay [3], in [4], in [10] and in assay [7] was “inactive” in each case. Besides, the result in [6] and in [9] was inactive.
On to `CCCCCCCCCCCCc1ccccc1O`, for which the Potency entry in [2], in assay [10], in assay [7] and in assay [8] was “inactive” in each case. Also, the Potency in assay [3] is 26.9 µM (active) and 24.3 µM (active); in assay [4] it was 30.6 µM (active); in [5], 2.14 µM (active) and 2.43 µM (active). Also, the result in [6] and in assay [9] was inactive.
With `CNCCC(Oc1ccc(C(F)(F)F)cc1)c1ccccc1` (stereo not drawn), the Potency in [1] is 53.8 µM (active). The Potency entry in assay [4], in [7] and in assay [8] was “inactive” in each case. The outcome in assay [6] and in assay [9] was inactive.
Consider `Oc1ccc(Cl)cc1Cc1cc(Cl)ccc1O`, for which the Potency result in assay [2], in assay [4] and in assay [7] was “inactive” each time. The Potency in assay [3] is 18.8 µM (active) and 55.5 µM (active) and 43.3 µM (active); in assay [10], 6.68 µM (active) and 221 nM (active); in assay [5] it was 1.88 µM (active) and 1.24 µM (active) and 1.22 µM (active). Also, the result in [6] and in [9] was inactive.
As for `O=C(Cl)c1cccc(C(=O)Cl)c1`, the Potency entry in assay [2], in assay [3], in assay [4], in [10], in [5] and in assay [7] was “inactive” in each case. In addition, the Potency result in [8] is “inactive”. The result in assay [6] and in [9] was inactive.
As to `COC(=O)/C=C/c1ccccc1`, the Potency entry in assay [2], in assay [3], in [4], in assay [7] and in assay [8] was “inactive” each time. Moreover, the outcome in [6] and in [9] was inactive.
With `CCCCCCCCCCCCCC[P+](CCCC)(CCCC)CCCC`, the Potency result in assay [2], in [7] and in assay [8] was “inactive” each time. In addition, the Potency in [3] is 24.2 µM (active) and 15.4 µM (active); in [4] it was 30.5 µM (active) and 27.3 µM (active); in [10], 34.2 µM (active) and 24.3 µM (active); in [5], 542 nM (active) and 486 nM (active). The compound was classed as inactive in assay [6] and in assay [9].
For `CC(C)(c1ccccc1)c1ccc(Nc2ccc(C(C)(C)c3ccccc3)cc2)cc1`, the Potency entry in assay [2], in assay [3], in assay [4], in assay [10] and in assay [7] was “inactive” in each case. The Potency in assay [5] was 21.7 µM (active) and 27.3 µM (active). Moreover, the result in assay [6] and in [9] was inactive.
